Experimental data from the supplement of paper PMC10849652.
Targets with a hit are over-represented here; the source holds about 7,900 in all. About 0.6% of all pairs of compound and target were hits.

These targets were tested with CON(C)C(=O)N1N=C(c2cc(F)ccc2F)S[C@@]1(CCCN)c1ccccc1 [filanesib] (assay: log2 fold change, soluble protein after heating vs DMSO (PISA); higher = thermal stabilisation; K562 cells, 10 uM, 30 min; active = over 0.2 and 3.5 SD of the protein, either way, in both replicates (recomputed)).
How it was run: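 Soluble protein was quantified by TMTpro 16plex LC-MS/MS after channel sums were equalised. It was obtained as the supernatant after 21,000xg for 90 min from pooled aliquots of K562 cells (2×10^6 cells/mL, 10 μM compound, 30 min) heated for 3 min across 48°C-58°C and extracted in PBS with 0.5% NP-40 at 4°C. Thermal stability values are relative to control samples and come from duplicates. They are given as log2 fold changes.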

Chain of UniProt O75976 (O75976 whole entry, looked up): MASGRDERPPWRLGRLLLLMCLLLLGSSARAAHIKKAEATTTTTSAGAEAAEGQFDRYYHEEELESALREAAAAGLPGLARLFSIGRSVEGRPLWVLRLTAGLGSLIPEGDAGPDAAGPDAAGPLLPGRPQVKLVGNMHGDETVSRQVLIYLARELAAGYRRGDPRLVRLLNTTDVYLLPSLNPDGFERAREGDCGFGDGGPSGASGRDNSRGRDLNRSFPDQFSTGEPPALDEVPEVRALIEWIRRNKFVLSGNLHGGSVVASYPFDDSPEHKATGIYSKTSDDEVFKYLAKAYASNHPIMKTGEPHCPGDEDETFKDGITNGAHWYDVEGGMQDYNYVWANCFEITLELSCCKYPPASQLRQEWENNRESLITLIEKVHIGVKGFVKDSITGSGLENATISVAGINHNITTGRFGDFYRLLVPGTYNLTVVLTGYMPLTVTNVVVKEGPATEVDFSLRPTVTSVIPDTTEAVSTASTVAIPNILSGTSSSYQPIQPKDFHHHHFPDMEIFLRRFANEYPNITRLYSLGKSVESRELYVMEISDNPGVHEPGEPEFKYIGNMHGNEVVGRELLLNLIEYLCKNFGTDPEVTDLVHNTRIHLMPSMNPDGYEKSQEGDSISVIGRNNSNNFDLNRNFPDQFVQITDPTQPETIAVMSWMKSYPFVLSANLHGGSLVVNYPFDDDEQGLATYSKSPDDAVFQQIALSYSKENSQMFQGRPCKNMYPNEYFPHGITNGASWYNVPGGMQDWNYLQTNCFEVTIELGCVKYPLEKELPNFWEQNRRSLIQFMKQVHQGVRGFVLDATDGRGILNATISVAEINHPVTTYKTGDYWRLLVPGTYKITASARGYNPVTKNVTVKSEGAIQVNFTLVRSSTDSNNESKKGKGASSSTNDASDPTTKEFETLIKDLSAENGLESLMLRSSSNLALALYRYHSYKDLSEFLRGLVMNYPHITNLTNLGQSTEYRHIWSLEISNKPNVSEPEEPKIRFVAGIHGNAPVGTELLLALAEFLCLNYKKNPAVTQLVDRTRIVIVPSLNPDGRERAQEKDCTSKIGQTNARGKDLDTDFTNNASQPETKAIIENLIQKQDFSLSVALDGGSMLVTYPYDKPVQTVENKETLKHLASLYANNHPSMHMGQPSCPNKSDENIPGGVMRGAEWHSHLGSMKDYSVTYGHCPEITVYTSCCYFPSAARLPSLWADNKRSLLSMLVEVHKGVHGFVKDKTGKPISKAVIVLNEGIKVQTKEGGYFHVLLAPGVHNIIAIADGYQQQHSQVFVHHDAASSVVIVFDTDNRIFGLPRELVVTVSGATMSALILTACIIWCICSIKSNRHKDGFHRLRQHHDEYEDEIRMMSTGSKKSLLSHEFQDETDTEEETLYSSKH
Chain of UniProt Q9NXV6 (Q9NXV6 whole entry, looked up): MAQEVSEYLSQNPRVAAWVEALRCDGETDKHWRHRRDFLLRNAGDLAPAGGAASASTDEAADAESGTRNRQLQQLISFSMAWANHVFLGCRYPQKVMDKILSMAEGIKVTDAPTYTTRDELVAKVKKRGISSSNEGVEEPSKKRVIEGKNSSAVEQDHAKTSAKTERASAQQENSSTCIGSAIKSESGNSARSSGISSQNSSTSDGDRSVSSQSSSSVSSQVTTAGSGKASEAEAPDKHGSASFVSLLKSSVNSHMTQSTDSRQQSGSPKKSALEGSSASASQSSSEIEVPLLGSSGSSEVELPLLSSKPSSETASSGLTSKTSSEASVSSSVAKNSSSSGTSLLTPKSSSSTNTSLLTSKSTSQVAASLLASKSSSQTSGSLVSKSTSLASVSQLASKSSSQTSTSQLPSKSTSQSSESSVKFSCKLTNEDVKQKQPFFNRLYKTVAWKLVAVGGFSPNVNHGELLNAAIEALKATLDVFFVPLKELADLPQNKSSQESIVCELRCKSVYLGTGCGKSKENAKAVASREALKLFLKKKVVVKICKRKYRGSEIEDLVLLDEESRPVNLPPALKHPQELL
Chain of UniProt Q9NZN8 (Q9NZN8 whole entry, looked up): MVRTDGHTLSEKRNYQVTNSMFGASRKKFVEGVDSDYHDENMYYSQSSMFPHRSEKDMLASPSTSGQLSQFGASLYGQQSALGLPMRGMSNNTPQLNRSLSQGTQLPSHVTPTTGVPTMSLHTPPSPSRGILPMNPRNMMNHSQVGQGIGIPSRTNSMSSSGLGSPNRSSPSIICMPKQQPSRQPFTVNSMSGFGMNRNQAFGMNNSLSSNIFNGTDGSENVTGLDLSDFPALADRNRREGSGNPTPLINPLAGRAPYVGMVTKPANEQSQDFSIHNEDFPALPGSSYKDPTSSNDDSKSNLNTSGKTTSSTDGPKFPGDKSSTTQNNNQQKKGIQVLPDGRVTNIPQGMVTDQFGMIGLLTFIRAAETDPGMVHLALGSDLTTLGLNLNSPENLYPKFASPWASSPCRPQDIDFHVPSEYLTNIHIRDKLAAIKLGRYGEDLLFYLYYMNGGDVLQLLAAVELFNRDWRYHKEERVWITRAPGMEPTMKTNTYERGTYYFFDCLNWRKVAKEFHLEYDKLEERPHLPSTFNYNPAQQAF
Chain of UniProt O75208 (O75208 whole entry, looked up): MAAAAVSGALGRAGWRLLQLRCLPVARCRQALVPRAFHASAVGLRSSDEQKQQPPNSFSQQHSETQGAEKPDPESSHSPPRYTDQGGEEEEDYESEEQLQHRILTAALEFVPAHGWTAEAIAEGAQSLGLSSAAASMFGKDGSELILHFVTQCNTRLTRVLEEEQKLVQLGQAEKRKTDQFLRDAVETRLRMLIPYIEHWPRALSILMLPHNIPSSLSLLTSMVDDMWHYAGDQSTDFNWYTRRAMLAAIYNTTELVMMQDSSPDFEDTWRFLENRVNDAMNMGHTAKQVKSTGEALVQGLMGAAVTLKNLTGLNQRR
Chain of UniProt P19397 (P19397 whole entry, looked up): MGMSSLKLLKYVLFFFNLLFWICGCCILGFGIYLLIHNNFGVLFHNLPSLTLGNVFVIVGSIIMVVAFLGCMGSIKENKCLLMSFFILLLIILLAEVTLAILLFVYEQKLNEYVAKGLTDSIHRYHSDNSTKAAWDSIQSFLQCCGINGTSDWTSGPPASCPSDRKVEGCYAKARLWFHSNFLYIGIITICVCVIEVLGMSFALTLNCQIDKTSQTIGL
Chain of UniProt P42575 (P42575 whole entry, looked up): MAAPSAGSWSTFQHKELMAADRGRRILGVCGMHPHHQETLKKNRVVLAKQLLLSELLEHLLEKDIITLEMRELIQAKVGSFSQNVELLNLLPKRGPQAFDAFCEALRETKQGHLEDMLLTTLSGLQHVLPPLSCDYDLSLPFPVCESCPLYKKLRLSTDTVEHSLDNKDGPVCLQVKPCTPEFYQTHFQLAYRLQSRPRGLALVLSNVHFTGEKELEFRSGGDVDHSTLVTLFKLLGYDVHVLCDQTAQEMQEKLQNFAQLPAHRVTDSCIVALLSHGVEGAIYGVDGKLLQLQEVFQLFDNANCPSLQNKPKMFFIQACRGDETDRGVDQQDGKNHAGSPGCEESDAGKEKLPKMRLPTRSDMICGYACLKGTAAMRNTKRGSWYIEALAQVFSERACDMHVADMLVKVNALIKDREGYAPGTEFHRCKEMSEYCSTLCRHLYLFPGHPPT
Chain of UniProt Q96LT7 (Q96LT7 whole entry, looked up): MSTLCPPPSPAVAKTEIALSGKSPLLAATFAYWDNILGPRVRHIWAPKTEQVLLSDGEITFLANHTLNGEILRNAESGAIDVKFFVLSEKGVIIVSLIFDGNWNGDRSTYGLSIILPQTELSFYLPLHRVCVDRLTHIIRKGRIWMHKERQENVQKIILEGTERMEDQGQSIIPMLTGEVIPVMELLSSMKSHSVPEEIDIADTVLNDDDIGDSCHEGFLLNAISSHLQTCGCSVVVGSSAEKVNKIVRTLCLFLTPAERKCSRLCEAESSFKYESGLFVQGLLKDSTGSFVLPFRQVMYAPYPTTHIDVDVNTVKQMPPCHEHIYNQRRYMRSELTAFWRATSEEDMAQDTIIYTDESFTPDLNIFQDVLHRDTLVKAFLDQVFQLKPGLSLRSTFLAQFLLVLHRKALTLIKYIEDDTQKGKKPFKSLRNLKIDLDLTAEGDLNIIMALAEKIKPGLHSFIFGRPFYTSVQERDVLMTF
Chain of UniProt P61024 (P61024 whole entry, looked up): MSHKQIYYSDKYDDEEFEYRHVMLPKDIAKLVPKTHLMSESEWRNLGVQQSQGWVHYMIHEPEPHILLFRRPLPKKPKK
Chain of UniProt Q8N1A6 (Q8N1A6 whole entry, looked up): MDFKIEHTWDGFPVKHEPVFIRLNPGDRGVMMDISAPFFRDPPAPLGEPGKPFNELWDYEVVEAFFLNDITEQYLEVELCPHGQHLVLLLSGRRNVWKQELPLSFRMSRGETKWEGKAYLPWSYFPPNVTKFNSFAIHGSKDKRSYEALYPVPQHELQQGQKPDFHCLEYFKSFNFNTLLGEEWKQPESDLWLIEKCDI
Chain of UniProt P35520 (P35520 whole entry, looked up): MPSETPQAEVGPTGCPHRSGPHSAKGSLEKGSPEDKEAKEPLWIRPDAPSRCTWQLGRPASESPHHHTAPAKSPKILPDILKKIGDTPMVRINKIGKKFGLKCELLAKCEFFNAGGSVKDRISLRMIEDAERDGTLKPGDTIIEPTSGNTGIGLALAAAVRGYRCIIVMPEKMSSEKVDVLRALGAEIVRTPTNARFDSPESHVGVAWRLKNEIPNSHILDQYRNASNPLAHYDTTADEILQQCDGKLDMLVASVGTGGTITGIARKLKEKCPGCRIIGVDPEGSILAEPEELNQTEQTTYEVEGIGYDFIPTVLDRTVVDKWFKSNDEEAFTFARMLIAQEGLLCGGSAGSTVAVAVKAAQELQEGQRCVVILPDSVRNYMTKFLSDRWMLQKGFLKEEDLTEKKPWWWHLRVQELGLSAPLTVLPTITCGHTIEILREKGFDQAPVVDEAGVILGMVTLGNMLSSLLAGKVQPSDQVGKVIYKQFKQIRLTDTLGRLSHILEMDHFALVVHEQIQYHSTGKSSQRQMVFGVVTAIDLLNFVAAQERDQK
Chain of UniProt P14854 (P14854 whole entry, looked up): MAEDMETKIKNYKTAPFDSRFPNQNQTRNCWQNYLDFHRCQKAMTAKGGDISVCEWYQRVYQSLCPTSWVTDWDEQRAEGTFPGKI

log2 fold change, inactive:
CSNK1D (UniProt P48730) 0.153
C9orf72 (UniProt Q96LT7) -0.054
CKS1B (UniProt P61024) 0.047
CDC123 (UniProt O75794) -0.043
CASP2 (UniProt P42575) -0.02
C4orf33 (UniProt Q8N1A6) 0.072
CCNK isoform 4 (UniProt O75909) 0.177
CDK12 (UniProt Q9NYV4) 0.463
COX5B (UniProt P10606) 0.212
CELF2 isoform 3 (UniProt O95319) 0.052
CDK5 (UniProt Q00535) 0.024
CDK6 (UniProt Q00534) 0.037
CMTM3 (UniProt Q96MX0) 0.105
COQ9 (UniProt O75208) -0.113
CHEK1 (UniProt O14757) -0.025
CBS (UniProt P35520) -0.05
CPT1A (UniProt P50416) 0.204
CDK5RAP1 (UniProt Q96SZ6) -0.049
CES2 isoform 4 (UniProt O00748) 0.055
COX6B1 (UniProt P14854) 0.003
CTBS (UniProt Q01459) -0.038
CNOT1 (UniProt A5YKK6) -0.019
CETN2 (UniProt P41208) 0.225
COMMD2 (UniProt Q86X83) 0.058
CCZ1 (UniProt P86791) -0.062
CA1 (UniProt P00915) -0.002
CDK13 (UniProt Q14004) 0.169
CPD (UniProt O75976) 0.082
CDKN2AIP (UniProt Q9NXV6) 0.024
CD151 (UniProt P48509) 0.108
CDK5RAP3 isoform 4 (UniProt Q96JB5) -0.085
CD53 (UniProt P19397) 0.025
CD55 isoform 7 (UniProt P08174) 0.086
C9orf64 (UniProt Q5T6V5) -0.091
CNOT2 (UniProt Q9NZN8) 0.006
CCDC59 (UniProt Q9P031) 0.301
